# Compounds with a hit are over-represented: about 32% of the library has one in this group of screens.
# CYP2C19 inh – blocks human cytochrome P450 2C19 | P33261 | CYP2C19 Supersomes, luciferin-H EGE luminescence, 30 min | inhibition, % at 5 µM | 96,000 tested, 21% active | AID 778;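 active = CYP2C19 inhibition above a set limit at 5 µM in the primary screen, cut at about 50% in these data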;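 note: plate controls were negative control wells for no effect and 2.5 mM tranylcypromine positive control for full effect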
# CYP2C9 inhib – inhibitors of human CYP2C9. P11712. CYP2C9 Supersomes, luciferin-H conversion, luminescence. inhibition, % at 5 µM. 96,000 tested, 20% active;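 active = blocking of liver enzyme CYP2C9 beyond about 50% at 5 µM, limit read from the data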
# Target sequence (P11712 whole entry, looked up): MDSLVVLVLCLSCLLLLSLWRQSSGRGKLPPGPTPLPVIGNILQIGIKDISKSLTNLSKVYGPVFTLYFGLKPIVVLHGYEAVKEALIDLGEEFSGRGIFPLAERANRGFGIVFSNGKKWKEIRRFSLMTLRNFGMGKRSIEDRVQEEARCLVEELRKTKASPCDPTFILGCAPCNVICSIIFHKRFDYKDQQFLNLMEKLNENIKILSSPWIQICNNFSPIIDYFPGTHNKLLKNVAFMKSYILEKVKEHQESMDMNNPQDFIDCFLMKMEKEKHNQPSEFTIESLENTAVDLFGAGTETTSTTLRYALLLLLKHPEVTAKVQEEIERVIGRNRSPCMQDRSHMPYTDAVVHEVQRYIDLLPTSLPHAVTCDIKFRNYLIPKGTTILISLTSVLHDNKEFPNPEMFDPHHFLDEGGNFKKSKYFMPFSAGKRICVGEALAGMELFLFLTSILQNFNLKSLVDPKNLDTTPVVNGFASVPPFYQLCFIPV
# PostGolgi yeast – growth inhibition of a yeast mutant, post-Golgi transport screen; post-Golgi transport phenotypic cell assay; inhibition, % at 10 µM; 98,000 tested, 0.9% active;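 note: yeast cells grown in 1536-well plates; yeast grown about 18 h at 30C before absorbance read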
# CYP2C9 act – increases human cytochrome P450 2C9 activity. activation factor at 5 µM. P11712. 96,000 tested, 1.4% active. recombinant CYP2C9, luciferin-H conversion, luminescence; hits give high values; factor 1 = untreated enzyme, 0 = blocked;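 active = activation factor of 2 or more for CYP2C9 at a 5 µM dose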;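 note: 0 = sulfaphenazole-blocked wells and 1 = vehicle-only wells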
# PostGolgi ctrl – growth of the yeast control strain, post-Golgi counter-screen; efflux-deficient yeast background strain, growth absorbance A615, 16 h; inhibition, % at 10 µM; 98,000 tested, 5% active; AID 738
# CYP2C19 act – increases human CYP2C19 enzyme activity | activation factor at 5 µM | 96,000 tested, under 10 active | AID 1025 | P33261 | recombinant CYP2C19, luciferin-H EGE luminescence; hits give high values; 0 = fully inhibited enzyme, 1 = untreated enzyme;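 active = activation factor of at least 2 at 5 µM in the primary screen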;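 note: 0 = wells with 2.5 mM tranylcypromine and 1 = vehicle-only wells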
# * marks the source's active call; other numbers are inactive results; . = no result given. Cut-off read from the data, not from the text of the source, unless noted: active = inhibition above about 30%; inactive = the rest.
SMILES,CYP2C19 inh,CYP2C9 inhib,PostGolgi yeast,CYP2C9 act,PostGolgi ctrl,CYP2C19 act
CCOC(=O)[C@@]1(C#N)C(c2ccc(Cl)c(Cl)c2)[C@H](C(N)=O)N2C=C(C(C)=O)C=C[C@H]21 (some centres not stated),19,3,3,1,11,0.8
CCOC(=O)C1=C(N)OC2=C(C(=O)CCC2)C12C(=O)N1c3c(ccc(C)c32)C(C)=CC1(C)C (configuration not stated),.,.,-1,.,20,.
Cc1ccc(C)c(CN2CCC(n3nnc4cc(F)ccc43)CC2)c1,39,6,0,0.9,3,0.6
O=C1C2CCCN2C(c2cccnc2)N1c1ccc(Cl)c(Cl)c1 (configuration not stated),19,-7,2,1.1,-5,0.8
COC(=O)C1=C(N)OC(C)=C(C(C)=O)C12C(=O)N(C)c1ccccc12 (configuration not stated),-4,17,.,0.8,.,1
CCN1C(=O)c2ccccc2Sc2ccc(C(=O)N3CCC4(CC3)OCCO4)cc21,6,83*,9,0.2,17,0.9
CCN(CC)CCN=C(C)c1c(O)n(-c2ccccc2OC)c(=O)[nH]c1=O,9,-24,1,1.2,-11,0.9
O=c1[nH]c(=O)n(-c2cccc3ccccc23)c(O)c1C=NCCCn1ccnc1,22,75*,1,0.3,-4,0.8
Cc1cnn(C2CCN(C)CC2)c1N,-8,5,-1,1,16,1.1
Cc1cc(C)n2nc(C)[n+](C)c2n1,-14,-9,3,1.1,23,1.1
CCOCCN1CCN(c2nnc3n2-c2ccc(Cl)cc2C(c2ccccc2Cl)=NC3)CC1,4,22,10,0.8,18,1
Cc1cccnc1NC1=NCC(C)S1 (configuration not stated),0,-10,-3,1.1,9,1
CN1CCN(C(=O)COc2ccc3ccccc3c2Br)CC1,66*,-26,1,1.3,28,0.3
O=C1NC(=O)C2(Cc3c(nc4ccccn4c3=O)N3CCCCCC32)C(=O)N1Cc1ccccc1 (configuration not stated),73*,89*,-4,0.1,1,0.3
COc1ccccc1N1CCN(Cc2ccccc2F)CC1,30,23,36*,0.8,-1,0.7
CC(c1ccccc1)n1cncc1C(=O)N1CCCC1=O (configuration not stated),48,37,2,0.6,-4,0.5
CC(C)(C)OC(=O)c1c(N)n(Cc2ccco2)c2nc3ccccc3nc12,52*,84*,2,0.2,22,0.5
CCCCCCN=Cc1c(O)n(C)c(=O)n(C)c1=O,2,-2,4,1,25,1
O=C(c1cccn2c(=O)c3cc(Cl)ccc3nc12)N1CCC2(CC1)OCCO2,12,28,-2,0.7,11,0.9
O=C(c1cccn2c(=O)c3cc(Br)ccc3nc12)N1CCC2(CC1)OCCO2,32,55*,-7,0.5,4,0.7
O=C1C2CCCN2C(c2ccc(Cl)cc2)N1c1ccccn1 (configuration not stated),-5,-10,2,1.1,0,1.1
CC(C)n1cc(C(=O)N(CC(=O)NC2CCCC2)Cc2ccccc2)cn1,-6,-5,5,1,7,1.1
CCOC(=O)c1c(C)n(Cc2ccccc2)c2ccc(OCC(O)Cn3nc(C)nc3C)cc12 (configuration not stated),54*,62*,-2,0.4,18,0.5
CCCCn1c(O)c(C(CC)=NC(C)c2ccccc2)c(=O)[nH]c1=O (configuration not stated),71*,91*,15,0.1,52*,0.3
CC(C)CCNC(=O)c1c(N)n(CC2CCCO2)c2nc3ccccc3nc12 (configuration not stated),61*,95*,-2,0,57*,0.4
SMILES,CYP2C19 inh,CYP2C9 inhib,PostGolgi yeast,CYP2C9 act,PostGolgi ctrl,CYP2C19 act
COc1ccc2nc(NC(=O)CCc3nc(C4=CCN(C)CC4)no3)sc2c1,36,75*,3,0.2,1,0.6
O=C(Cn1c(=O)c(C(F)(F)F)nc2ccccc21)N1CCC2(CC1)OCCO2,-10,0,3,1,14,1.1
O=C(c1cccn2c(=O)c3ccc(Cl)cc3nc12)N1CCC2(CC1)OCCO2,14,14,5,0.9,5,0.9
COc1ccccc1N1CCN(Cc2c(F)cccc2F)CC1,58*,23,-18,0.8,4,0.4
COc1ccc(-n2c(O)c(C(C)=NCc3ccco3)c(=O)[nH]c2=O)cc1,15,13,-4,0.9,38*,0.9
C=CCn1c(O)c(C(CC)=NC(C)c2ccccc2)c(=O)[nH]c1=O (configuration not stated),66*,63*,0,0.4,40*,0.3
CCC(=NCc1ccco1)c1c(O)n(-c2ccc(C)cc2)c(=O)[nH]c1=O,24,18,1,0.8,12,0.8
CC(O)(CS(=O)(=O)c1ccccc1)C(=O)Nc1ccc(C(F)(F)F)cc1 (configuration not stated),65*,9,3,0.9,-7,0.4
Cc1ccc(N2CCN(CCc3ccccc3)CC2)cc1,44,4,7,1,43*,0.6
O=C(c1ccccc1)c1cn(CC(=O)N2CCOCC2)c2ccccc12,41,53*,2,0.5,-2,0.6
OC1(c2cccnc2)CC2CCC(C1)N2Cc1nnnn1Cc1ccccc1 (configuration not stated),29,14,6,0.9,-4,0.7
CCCCCc1nc2ccccc2c(=O)n1-c1ccc(Cl)cc1[N+](=O)[O-],4,5,11,0.9,-1,1
O=C(c1ccco1)c1cn(Cc2ccccc2)c2ccccc12,93*,93*,7,0.1,-1,0.1
CCC(=NCCc1c[nH]c2ccccc12)c1c(O)n(C)c(=O)n(C)c1=O,59*,50*,-5,0.5,19,0.4
CC(=NCc1ccc(F)cc1)c1c(O)n(C)c(=O)n(C)c1=O,36,12,1,0.9,7,0.6
FC(F)(F)c1ccc2c(c1)NP(=S)(N1CCOCC1)c1nccn1-2 (configuration not stated),61*,48,0,0.5,18,0.4
O=P(OCC(F)(F)C(F)F)(N1CCOCC1)N1CCOCC1,2,-4,-2,1,8,1
CCn1cc(C(=O)c2ccccc2)c2ccccc21,28,-150,2,2.5*,12,0.7
Cc1ccc(NC(=O)CSc2nnc([C@@H](N)Cc3c[nH]c4ccccc34)o2)c(C)c1,32,49,-21,0.5,0,0.7
O=P1(NCc2ccco2)COc2ccccc2OC1,2,-4,2,1,9,1
COc1cccc(OC)c1C(=O)Nc1nc(N)n(-c2ccccc2)n1,-16,18,-6,0.8,1,1.2
C(#CCN1CCOCC1)COC/C=C/c1ccccc1,45,-1,-6,1,2,0.6

# Source: PubChem BioAssay
